NPR1 antag: Natriuretic polypeptide receptor (hNpr1) antagonism - Primary qHTS | 76,000 tested, 1.6% active | Potency, µM (titrated, usually from 46.3 µM), for the others: top-dose activity change, negative = inhibition, usual class: inhibitors | Atrial natriuretic peptide receptor 1 (Homo sapiens), P16066 | HEK293 hNpr1 GloSensor cGMP, ANP-stimulated luminescence; calls by dose curve; note: nearly all actives have a fitted effect of over 60% in size
Target sequence (P16066 whole entry, looked up): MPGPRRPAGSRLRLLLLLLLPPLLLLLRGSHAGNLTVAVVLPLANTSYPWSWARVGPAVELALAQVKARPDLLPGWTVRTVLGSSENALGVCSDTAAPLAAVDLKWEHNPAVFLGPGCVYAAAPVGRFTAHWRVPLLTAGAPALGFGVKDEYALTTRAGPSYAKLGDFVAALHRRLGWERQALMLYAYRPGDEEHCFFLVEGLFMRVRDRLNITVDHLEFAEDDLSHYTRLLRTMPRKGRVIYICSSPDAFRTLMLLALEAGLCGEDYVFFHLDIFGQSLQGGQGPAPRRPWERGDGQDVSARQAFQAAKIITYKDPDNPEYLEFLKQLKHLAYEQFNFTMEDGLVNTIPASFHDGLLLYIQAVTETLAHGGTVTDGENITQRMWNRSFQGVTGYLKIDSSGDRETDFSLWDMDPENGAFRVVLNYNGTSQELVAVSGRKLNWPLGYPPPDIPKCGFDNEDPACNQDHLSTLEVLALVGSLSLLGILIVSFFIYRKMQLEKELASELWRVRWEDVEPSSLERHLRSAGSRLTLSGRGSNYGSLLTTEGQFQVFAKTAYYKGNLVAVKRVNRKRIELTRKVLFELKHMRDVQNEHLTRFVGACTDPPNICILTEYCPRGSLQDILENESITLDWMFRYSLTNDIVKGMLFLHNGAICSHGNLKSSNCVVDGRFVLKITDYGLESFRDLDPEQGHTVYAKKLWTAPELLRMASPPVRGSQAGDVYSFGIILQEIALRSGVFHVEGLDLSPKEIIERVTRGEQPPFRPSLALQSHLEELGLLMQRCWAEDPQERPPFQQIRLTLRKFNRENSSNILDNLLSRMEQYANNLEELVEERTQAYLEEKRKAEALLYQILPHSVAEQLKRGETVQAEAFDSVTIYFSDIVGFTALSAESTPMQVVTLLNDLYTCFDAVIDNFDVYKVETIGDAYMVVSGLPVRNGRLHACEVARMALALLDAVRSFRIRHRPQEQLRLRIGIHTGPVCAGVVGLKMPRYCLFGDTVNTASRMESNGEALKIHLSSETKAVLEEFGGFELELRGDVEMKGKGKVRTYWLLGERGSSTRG
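HEK293 cells stably expressing human Npr1 and cGMP GloSensor pGS-40F, loaded 2 h with 2% GloSensor reagent, given compound 30 min at room temperature. Luminescence read before and 20 min after 0.1 nM hNppA.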
Luciferase inh: Firefly luciferase inhibition profiling of diverse chemical library using quantitative high-throughput screening. Luciferin 4-monooxygenase (Photinus pyralis), P08659. purified P. pyralis luciferase, luminescence, biochemical. Potency, µM (doses to about 115 µM), most hits filed as inhibitors. 76,000 tested, 2.5% active. AID 1347043, 2019; note: nearly all actives have a fitted effect of over 65% in size
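Purified 10nM P. pyralis luciferase with 10uM D-luciferin and 10uM ATP in 50mM Tris acetate pH 7.5, 10mM Mg acetate, 0.01% Tween-20, 0.05% BSA. qHTS titration; luminescence read by CCD imager.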
3T3 cytotox: Cytotoxic Profiling in NIH 3T3 Cell Line of Diverse Libraries Using Quantitative High-Throughput Screening; NIH 3T3 viability, CellTiter-Glo ATP luminescence, 48-72 h; Potency, µM (top dose mostly 96.7 µM), for the others: at the top dose activity change, negative = cytotoxicity, usual class: inhibitors; 94,000 tested, 4.3% active; AID 1345082, 2018; note: nearly all actives have a fitted effect of over 55% in size
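Cytotoxicity was measured by CellTiter-Glo ATP luminescence after 48 or 72 h compound exposure at 37 °C. Mouse NIH 3T3 fibroblasts were seeded at 400 cells/well and dosed by 23 nL pin transfer.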
HEK cytotox: Cytotoxic Profiling in HEK 293 Cell Line of Diverse Libraries Using Quantitative High-Throughput Screening; HEK 293 viability, ATP luminescence (CellTiter-Glo), 48-72 h; Potency, µM (series often up to 115 µM), for the others: top-dose activity change, negative = cytotoxicity, most hits filed as inhibitors; 94,000 tested, 6.6% active; AID 1345083, 2018; note: nearly all actives have a fitted effect of over 60% in size
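CellTiter-Glo luminescence (cellular ATP) was read after 48 or 72 hr of compound exposure at 37 degree Celsius. Cells were HEK 293 plated at 250 cells/well.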
Starred values were filed as active, the others as inactive; i = inactive; u = inconclusive; x = no result given; [ ] = another dose, or the depositor's remark. Only some compounds are listed: those with a hit (about 11% of all), similar ones and a draw of the others. Unless noted, calls come from the whole dose curve; as a rule, active = well fitted curve in the direction sought with a large enough effect; inconclusive = small, poorly fitted or top-dose-only effect, or another doubt; inactive = no such curve, though single readings can be large; an effect the other way counts as inactive or inconclusive. % is set by controls: 0 for no effect and ±100 for the full control effect; potency is the fitted concentration of half-maximal effect.

SMILES | NPR1 antag | Luciferase inh | 3T3 cytotox | HEK cytotox
COc1ccc(NC(=O)Cn2cccc2-c2nc(-c3ccccc3)no2)cc1OC | 5.3% | i | 31.6µM* | 31.6µM*
CCOc1ccccc1C(=O)N1CCC(Oc2nccnc2N(C)C)C1 (stereo not drawn) | 0.3% | 31.6µM* | -5.3% | u
Cn1c(C(=O)N2CCc3c(n(Cc4cccnc4)n(-c4ccccc4)c3=O)C2)cc2ccccc21 | 3.0% | i | 28.2µM* | 0.7%
COCCC1(N(C)C)CCN(C(=O)c2ccccn2)CC1 | x | x | i | i
NCc1cccc(-c2cccc(C(F)(F)F)c2)c1 | x | x | 79.4µM* | u
COc1ccc(-c2noc(-c3ncn4c3COC(c3ccc(F)cc3)C4)n2)c(OC)c1 (stereo not drawn) | 2.5% | i | 31.6µM* | 35.5µM*
O=C(NCCc1ccc(Cl)cc1)c1nc(-c2cccnc2)c2ccccn12 | -3.1% | i | 39.8µM* | 31.6µM*
O=C(NCc1ccccc1Cl)c1ccc2nnc(C3CCOCC3)n2c1 | x | x | -37.7% | -2.0%
COCCN1CCCC[C@]2(C[C@H](CO)[C@H](c3ccco3)N2C(=O)Cc2ccc(OC)cc2)C1=O | x | x | -32.4% | u
COc1ccccc1-n1c(=O)c(C(=O)N2CCN(C(=O)c3ccccc3Cl)CC2)nc2cccnc21 | x | x | -30.3% | -10.4%
CCCc1nc(-c2nc(C3CCOC3)no2)cs1 (stereo not drawn) | -8.1% | 28.2µM* | 1.1% | -0.1%
COc1ccc(-c2cc3c(=O)n(CCNC(=O)c4ccccc4C)ccn3n2)cc1 | -15.4% | 10µM* | -20.7% | u
CN1CC(C(=O)N2CCC(Cc3ccccc3)CC2)NC1=O (stereo not drawn) | x | x | -32.2%[138 µM] | -14.1%[172 µM]
CC(C)NC(=O)NC[C@H]1O[C@H](Cc2cc(-c3ccc(F)cc3)on2)CC[C@@H]1O | -19.8%[70.6 µM] | i | -15.1%[174 µM] | u
Cc1c(-c2ccc(F)cc2)[nH]c2ccc(CNC(=O)CCN3CCCO3)cc12 | u | 25.1µM* | u | 31.6µM*
CCCCCNC(=O)C1CCCN(Cc2cccc(-c3ccsc3)c2)C1 (stereo not drawn) | x | x | 35.5µM* | 31.6µM*
CC(C)n1cc2cc(C(=O)N3CCN(Cc4ccc5c(c4)OCO5)CC3)sc2c1 | -9.5% | i | -23.3% | u
CC1=NS(=O)(=O)N(Cc2ccccc2)C=C1C(=O)OCc1noc(C2CCCC2)n1 | -24.5% | i | u | u
Cc1ccc(C(=O)N2CCC(c3nc(C4CCOCC4)no3)CC2)cn1 | 10.0% | i | -12.1% | -3.8%
COc1ccc(-c2noc(CC3CCN(C(=O)c4cc(OC)c(OC)c(OC)c4)CC3)n2)cc1 | u | i | 12.6µM* | u
O=C(Cc1ccc(Cl)cc1)N1CCC2(CC1)NC(=O)N(c1cccc(F)c1)N2 | 4.7% | i | u | u
Cc1ccc(-n2nc(C)c([C@H]3C=C[C@@H](OC(=O)Nc4cccc(F)c4)C3)c2C)cc1Cl | -20.6% | i | u | u
CCc1cccc2c(C(CC(=O)N3CCC(C)CC3)c3cccc(C)c3)c[nH]c12 (stereo not drawn) | 3.1% | i | u | 35.5µM*
Cc1ccc(-c2nc(C(=O)NCc3cccc(C)c3)no2)cc1 | -3.1% | u | u | 79.4µM*
COc1cccc(CC(=O)Nc2ccc3ncnc(N4CCCC4)c3c2)c1 | 4.9% | i | u | u
SMILES | NPR1 antag | Luciferase inh | 3T3 cytotox | HEK cytotox
COc1ccc(-c2cc(-c3ccccc3)nc3c(C)noc23)cc1OC | -4.9%[70.6 µM] | i | u | -28.1%[172 µM]
O=C(c1cccc(Cl)c1)N1CCC2(C1)NC(=O)N(Cc1ccc(Cl)cc1)C2=O (stereo not drawn) | u | i | 39.8µM* | u
COc1ccc(Nc2ccnc(N3CCCC(C(=O)N4CCOCC4)C3)n2)cc1 (stereo not drawn) | x | x | -23.7% | u
O=C(NCc1cccc(C(F)(F)F)c1)c1ccc2nnc(-c3ccc(Cl)cc3)n2c1 | x | x | 39.8µM* | 44.7µM*
Cn1ncc2c(C(=O)NCCc3ccc(Cl)cc3)cc(-c3ccc(C(F)(F)F)cc3)nc21 | x | x | -20.3% | 0.3%
O=C(NCCCc1ccccc1)c1cccc2c1CCN2C(=O)C1CC1 | -12.5% | i | u | u
COc1ccc(CCN2Cc3cc(NC(=O)c4ccc(OC)cc4)ccc3OC(C)C2=O)cc1 (stereo not drawn) | 0.8% | i | -27.9% | 89.1µM*
CNC(=O)c1cc(C)nc2onc(C3CCCN(C(=O)c4ccccc4F)C3)c12 (stereo not drawn) | x | x | -25.7% | -10.3%
COCc1ncc(C)n1CC1CCN(S(=O)(=O)c2c(C)noc2C)CC1 | x | x | -12.4% | -17.8%
CCC1(O)CCC12CCN(C(=O)CCc1ccccc1)CC2 (stereo not drawn) | x | x | -10.3% | -6.3%
COc1ccc(C(=O)N2CCC3(CC2)NCCc2c3[nH]c3ccccc23)cc1F | 0.5% | i | u | 12.6µM*
CN1c2cc(C(=O)Nc3cccc(Br)c3)ccc2C(=O)N2CCCCC21 (stereo not drawn) | 0.0% | u | u | 35.5µM*
CC#CCn1cc2c3c(cccc31)[C@H](CC(C)C)N[C@H](C(=O)NC1CCCC1)C2 | -9.2%[70.6 µM] | i | 35.5µM* | 44.7µM*
C#CCNC(=O)C[C@@H]1c2nc(NC(=O)N3CCOCC3)sc2C[C@@H]2[C@](C)(CO)[C@H](O)CC[C@]21C | -7.4% | i | -15.7% | -6.3%
Cc1cccc(NC(=O)Nc2ccc(C)n(CC(=O)Nc3ccc(C)c(C)c3)c2=O)c1 | -2.6% | i | 31.6µM* | 28.2µM*
O=C1c2c(nc(COc3cc(F)cc(F)c3)n2Cc2ccccc2)NCCN1Cc1ccccc1 | -30.0% | i | 25.1µM* | 25.1µM*
COc1cccc(-c2ccccc2NC(=O)C2CCN(c3nccnc3C)CC2)c1 | u | i | 22.4µM* | u
COCCNC(=O)c1ccc(-c2ccc(N3CCCCC3)nc2)cc1 | -1.4% | u | -12.0% | u
Cc1ccc(NC(=O)Cn2c(-c3cccc(Cl)c3)nc(C)c(CCO)c2=O)cc1 | -3.5% | i | 39.8µM* | 25.1µM*
COc1cccc(CN2C(=O)OC3(CCN(Cc4ccc5c(c4)CCO5)CC3)C2(C)c2cccnc2)c1 (stereo not drawn) | 1.9% | i | u | u
COc1ccc(CNC(=O)C2CCN(c3nccc(Nc4ccc(OC)cc4)n3)CC2)cc1 | x | x | 39.8µM* | 44.7µM*
CC(C)CNc1ccc2c(n1)C(C)(C(=O)NC1CCOCC1)CN(Cc1ccccc1)C2 (stereo not drawn) | 1.7%[70.6 µM] | i | u | 79.4µM*
Cc1ccc(Nc2ccnc(N3CCCC(C(=O)NCC4CC4)C3)n2)cc1 (stereo not drawn) | x | x | 35.5µM* | 35.5µM*
CC1CCCN1C(=O)c1cn2cc(-c3cccc(Cl)c3)n(CC3CC3)c(=O)c2n1 (stereo not drawn) | -8.8% | i | 25.1µM* | u
COc1ccc(-c2cccc(C(=O)N3CCC(NC(=O)c4ccccc4OC)CC3)c2)nn1 | x | x | -18.8% | 28.2µM*
Cc1noc(C)c1CN1C[C@H]2[C@H](C1)[S+](=O)([O-])C(C)(C)C(=O)N2Cc1ccccc1F | -3.0% | i | u | 2.9%
CCCN(CC1CC1)C(=O)CCC1CCCN(S(=O)(=O)c2ccc(C)cc2)C1 (stereo not drawn) | -22.2% | i | u | 39.8µM*

High-throughput results (PubChem BioAssay)
